# Screens as filed in PubChem BioAssay.
# HSP90 refold inh: inhibitors of HSP90 luciferase refolding in rabbit reticulocyte lysate. luciferase refolding luminescence, 3 h. inhibition, % at 5.6 µM. 290,000 compounds, 0.91% hits. AID 1789;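 active means inhibition above the screen-wide mean plus 3 SD, computed separately per campaign, cut at about 16% in these data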;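 further: 0% = DMSO wells and 100% = 60 µM geldanamycin wells; inhibitors lower the luminescence because luciferase stays unfolded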
# HSF1 inh: HSF1 inhibition; NIH3T3-HGL HSE-luciferase, MG132-induced, luminescence 8 h; active compounds read low; activity change, negative = inhibition, % at 7.5 µM (by protocol); 300,000 compounds, 0.77% hits; AID 2098;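 active means more than half of replicate wells show activity change below -50%, luminescence cut by over half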;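 further: luciferase reports HSF-1 transcriptional activity via heat shock element; 0% = median of DMSO wells and -100% = zero luminescence signal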
# DAX1 inh: NR0B1 (DAX1) inhibition. 340,000 compounds, 0.99% hits. P51843. AID 504766. HEK293 Gal4-DAX1 luciferase reporter, luminescence. inhibition, % at 6.75 µM;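 active means inhibition above the mean over all tested compounds plus 3 SD, cut at about 4.2% in these data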;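 further: 0% = DAX1-transfected cells with DMSO and 100% = empty-vector control cells with DMSO; inhibition shows as a rise in luminescence from relieved DAX1 repression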
# Target sequence (P51843 207-470 limits assumed): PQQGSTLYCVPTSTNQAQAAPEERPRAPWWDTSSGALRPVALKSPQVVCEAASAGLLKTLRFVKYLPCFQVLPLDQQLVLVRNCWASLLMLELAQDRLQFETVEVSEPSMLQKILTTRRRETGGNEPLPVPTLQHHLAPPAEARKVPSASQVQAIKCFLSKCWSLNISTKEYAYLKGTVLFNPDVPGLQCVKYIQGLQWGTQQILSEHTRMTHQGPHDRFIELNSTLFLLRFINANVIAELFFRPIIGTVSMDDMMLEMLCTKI
# AHR activator: activators of human aryl hydrocarbon receptor. P35869. AHR-responsive luciferase reporter cells, luminescence. activation, % at 5 µM. 320,000 compounds, 2.5% hits. AID 2796; in the data active means activation above about 47%;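 further: 0% = vehicle wells and 100% = reference agonist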
# GAA850 FXN act: increases GAA850 frataxin promoter reporter activity | HEK293 lucGAA850 FXN promoter luciferase reporter, 24 h; percent of 10 µM SAHA response | activation, % at 6 µM | 360,000 compounds, 0.56% hits | AID 540364;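 active means activation above the average of all compounds screened plus 3 SD, cutoff fixed separately per campaign, cut at about 7.5% in these data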;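 further: 0% = DMSO wells and 100% = 10 µM SAHA wells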
# HSF-1 act: increases HSF-1 driven luciferase reporter signal; NIH3T3-HGL HSF-1 luciferase reporter, MG132, 8 h; 100% = twice DMSO control signal; activation, % at 9 µM; 300,000 compounds, 1.7% hits; AID 504408;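 active means mean replicate activation of at least 50% with a set share of replicates each reaching 50%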;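 further: 0% = median of the neutral control wells and 100% = twice that signal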
# The depositor's hits bear a star; nt = not tested or not shown. A selection: hits, their analogues and other compounds. The true share with any hit is near 5.9%.
SMILES,HSP90 refold inh,HSF1 inh,DAX1 inh,AHR activator,GAA850 FXN act,HSF-1 act
COc1cc(C(=O)NCCSc2ccc(F)cc2)cc(OC)c1OC,3,16,1,4,3,66*
OC(c1ccccc1)c1nc(-c2cncnc2)cs1 (stereo unspecified),nt,nt,nt,nt,2,nt
Cc1nn(CC(=O)NC(C)C(C)C)c(C)c1S(=O)(=O)N1CCCCC1 (stereo unspecified),nt,nt,0,nt,1,nt
CCCCCCC(=O)Nc1nc(C)c(-c2csc(Nc3cc(OC)ccc3OC)n2)s1,-2,-39,1,67*,-3,-54
CC1(C(=O)NS(=O)(=O)c2ccc(C#N)cc2)CCN1C(=O)CCC1CCCC1 (stereo unspecified),nt,nt,nt,nt,1,nt
OC(c1ccc(-c2ccccc2)cc1)c1ncc(-c2ccc(C(F)(F)F)cc2)[nH]1 (stereo unspecified),nt,nt,nt,nt,0,nt
Cc1c(C(=O)Nc2ccccc2)sc2nc(-c3ccccc3)cn12,-3,26,-1,-7,1,55*
COc1ccccc1Cn1c(/C=C/c2ccccc2)nc2ccccc21,-3,12,0,64*,4,29
CCCNC(=O)c1nnsc1S(=O)(=O)c1ccc(Cl)cc1,-3,nt,-2,nt,-14,nt
CC(C)c1cccc(-c2csc(C(C)(O)c3ccncc3)n2)c1 (stereo unspecified),nt,nt,nt,nt,-2,nt
CCC(=O)N(CCC(c1ccco1)c1ccccc1OC)Cc1cccs1 (stereo unspecified),2,-75*,0,0,-3,-82
CC(=O)N(Cc1cccnc1)c1cccc(-c2nc3ccccc3s2)c1,3,-1,-1,-2,3,-6
Cc1nc(Nc2cccc(Cl)c2)c2oc3ccccc3c2n1,-2,7,-1,38,2,-9
Nc1ccc2nc(-c3ccccc3)[nH]c2c1,-5,21,1,67*,5,33
COc1cc(SC)ccc1C(=O)OCC(=O)NCC(C)C,0,7,4.3*,0,-1,37
Cc1ccc(C(c2sc3ncnn3c2O)N2CCCCC2)cc1 (stereo unspecified),-2,-7,-1,6,2,-13
O=C(c1cc(COc2ccc(F)cc2Cl)on1)N1CCCCCCC1,-8,8,1,0,4,12
Oc1nc(Nc2cccc(Cl)c2)sc1/C=C1\C=Nc2ccccc21,3,6,-1,117*,4,9
N#C/C(=C\c1cccnc1)C(=O)Nc1ccc(S(N)(=O)=O)cc1,-1,-35,0,nt,5,-51
Cc1cccc(-n2ncc3c(N4CCCC4)ncnc32)c1,6,1,-1,-8,3,18
CC(Oc1ccc(C(C)(C)C)cc1)C(=O)NC1CC(C)(C)NC(C)(C)C1 (stereo unspecified),-3,4,0,-7,1,8
CCN(CC)c1ccc(C(=O)OCC(=O)Nc2sccc2C#N)cc1,-2,13,1,10,6,58*
Cc1ccsc1/C=C/C1=NCCCN1C,2,-61*,0,-2,-1,-69
COc1ccc(OC)c(NC(=O)c2cc3ccccc3cc2OC)c1,3,12,-2,7,3,10
Fc1ccc(NC(=S)Nc2cccc3ccccc23)cc1F,8,8,1,74*,1,5
SMILES,HSP90 refold inh,HSF1 inh,DAX1 inh,AHR activator,GAA850 FXN act,HSF-1 act
Cc1cccc(C)c1NC(=O)COc1ccccc1C(=O)Nc1ccc(Br)cn1,-5,-1,-1,37,4,-2
CCOc1ccc(NC(=O)N2CCc3ccccc3C2)cc1,-2,-3,-1,67*,3,4
CN(C)S(=O)(=O)c1cccc(NC(=O)CCCc2nc3ccccc3c(=O)[nH]2)c1,nt,-6,1,2,1,-5
c1cncc(-c2nc(NCc3cccs3)c3ccccc3n2)c1,1,8,-1,9,2,15
CN(C)c1ncnc2c1ncn2[C@H]1CN(Cc2ccc(Cl)cc2)C[C@@H](CO)O1,nt,nt,nt,nt,0,nt
COc1ccc(N=c2sc3ccccc3n2C)cc1,-10,31,5.6*,33,5,55*
Nc1ccc2c3c(cccc13)CC2,-1,-9,1,55*,2,-2
CCOc1ccccc1NC(=O)c1ccccc1-c1ccccc1,-2,1,-1,4,0,0
O=C(C(=S)N1CCOCC1)c1c[nH]c2ccccc12,1,-4,0,-1,-2,-10
COc1ccc(/C=C/c2nc(N)nc(-c3ccccc3O)n2)cc1,-2,-3,-1,59*,4,13
